# Source: PubChem
# The list is not random: actives were taken first. Their share in the collection is about 8.7%.
# VACV mCherry inh: inhibitors of vaccinia virus infection (mCherry reporter signal) | Potency, µM (titrated, usually from 36.5 µM), inactives show top-dose activity change, negative = inhibition, most hits filed as inhibitors | Vaccinia virus mCherry reporter infection, fluorescence | hit rate 0.63% among 310,000; calls by dose curve; tested in A549 cells; further: nearly all actives have a fitted effect of over 35% in size
# Pf growth 96h: inhibits malaria parasite growth, 96 h; AID 504834; hit rate 6.9% among 320,000; Potency, µM (top dose mostly 28.7 µM), for inactives: at the highest dose activity change, negative = inhibition, usual class: inhibitors; P. falciparum luciferase reporter growth, 96 h
#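 Two parasite generations (96 h, 37 C, 5% CO2) of compound exposure in infected erythrocytes (0.05% parasitemia, 2% hematocrit). Luciferase-reporter P. falciparum; decreased luminescence indicates inhibited growth, aimed at apicoplast-acting delayed death.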
# VACV Venus inh: vaccinia inhibition (Venus reporter). Potency, µM (series often up to 36.5 µM), inactives show at the highest dose activity change, negative = inhibition, usual class: inhibitors. Vaccinia virus Venus reporter expression, fluorescence. hit rate 0.46% among 330,000. AID 720580; calls by dose curve; tested in A549 cells; further: nearly all actives have a fitted effect of over 30% in size
# AMA1-RON2 inh: AMA1-RON2 (P. falciparum) interaction inhibition | AlphaScreen AMA1-biotinylated RON2 peptide binding | Potency, µM (highest dose often 58.2 µM), for the others: at the highest dose activity change, negative = inhibition, most hits filed as inhibitors | hit rate 0.2% among 360,000 | AID 720542;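 further: 0% = vehicle wells and -100% = peptide control; nearly all actives have a fitted effect of over 45% in size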
#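 AMA1 (3D7) with his tag at 25 nM final met compounds first, then biotinylated RON2 peptide at 25 nM; detection used donor plus acceptor beads, 10 µg/mL apiece, read by AlphaScreen after 30 min at room temperature.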
# Pf growth 48h: inhibits P. falciparum growth in the first generation, 48 h; P. falciparum luciferase growth in erythrocytes, 48 h; Potency, µM (titrated, usually from 28.7 µM), without a hit: top-dose activity change, negative = inhibition, usual class: inhibitors; hit rate 5.9% among 310,000; AID 504832
#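 Firefly luciferase activity from engineered P. falciparum reports growth; inhibitors lower the luminescent signal. Cultures contained 2% hematocrit erythrocytes at 0.1% final parasitemia.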
# * marks the source's active call; other numbers are inactive results; i = inactive; ? = inconclusive; . = not tested or not shown; [ ] = dose if it differs, or a comment. Unless noted, the call rests on the fitted dose curve; in most records, active means well fitted curve in the direction sought with a large enough effect; inconclusive means small, poorly fitted or top-dose-only effect, or another doubt; inactive means no such curve, though single readings can be large; an effect the other way counts as inactive or inconclusive. Unless noted, on the % scale 0 is the no-effect control and ±100 the full control effect; potency means the concentration at half of the fitted maximal effect.
SMILES,VACV mCherry inh,Pf growth 96h,VACV Venus inh,AMA1-RON2 inh,Pf growth 48h
COC(=O)c1ccc(COC(=O)C(CCS(C)(=O)=O)N2C(=O)c3ccccc3C2=O)cc1 (stereo unspecified),-11%,6.6µM*,-5%,15%,-9%
COc1ccc(/C=C2\CCCC3C2=NN(C(=O)CSc2ncn[nH]2)C3c2ccc(OC)cc2)cc1 (stereo unspecified),?,?,?,14%,?
COc1cccc(NC(=O)Cn2c(=O)n(CCCCC(=O)NCCc3ccccc3)c(=O)c3ccccc32)c1,-22%,.,-10%,.,.
COc1ccc([N+](=O)[O-])cc1NCc1cccnc1,i,-21%,-9%,12%,39%
CCOC(=O)Cc1cc(C(=O)Nc2ccc(Br)cc2)sc1-c1ccc(C)cc1,-11%,.,-5%,.,.
O=C(Nc1nc2ccc(Cl)cc2s1)c1ccco1,-12%,.,-25%,-12%,189%
Cc1ccc(C)c(N2CCN(C(=O)c3cnc4c(-c5ccccc5)c(C)nn4c3C)CC2)c1,-9%,.,-7%,.,.
CCN1C(=O)C(Cc2nc3ccccc3c(=O)n2-c2ccc(OC)cc2)c2ccccc21 (stereo unspecified),-9%,.,-11%,.,.
NS(=O)(=O)c1ccc(NC2=CC(=O)C(=O)c3ccccc32)cc1,-22%,10µM*,?,-7%,?
CCOc1ccccc1NC(=O)c1ccccc1-c1nc(-c2ccccc2)no1,.,8.3µM*,.,6%,?
COc1ccc2[nH]c3c(c2c1)CCN1C(=O)C(CC(=O)NC/C=C(\C)CCC=C(C)C)C[C@H](C(=O)N2CCOCC2)[C@@]31CCC1CCCC1 (stereo partly specified),10µM*,.,?,15%,.
O=C(/C=C/c1ccccc1)OCCCN=C1NS(=O)(=O)c2ccccc21,-10%,5.2µM*,-5%,-10%,-4%
O=[N+]([O-])c1ccc(NC(=S)NCCc2ccc(Cl)cc2)cc1,?,1.9µM*,11µM*,3%,2.3µM*
Cc1cccc(N2C(=O)C(CC(=O)Nc3cccc(F)c3)N(Cc3cccs3)C2=O)c1 (stereo unspecified),-2%,.,-3%,.,.
CCOC(=O)c1[nH]c(C)c(CCC(=O)NCc2ccc(N(C)C)cc2)c1C,-14%,.,-1%,.,.
COc1ccc(NC(=O)CN2CCN(CC(=O)Nc3ccccc3OC)CC2)c(OC)c1,.,32%,.,0%,-5%
CC(=O)c1ccc(NS(=O)(=O)c2cc3c(cc2C)N(C)CCO3)cc1,.,25%,.,-10%,15%
COc1ccc(Cn2c(C3CC3)nc3ccc(NC(=O)c4ccco4)cc3c2=O)cc1,?,2.1µM*,-23%,4%,2.9µM*
CC(=O)c1ccc(N2CCN(c3ncnc4c3cnn4-c3cc(Cl)ccc3C)CC2)cc1,?,.,-28%,.,.
CN(C)c1ccc(CNC(=O)CCCN2C(=O)c3cccnc3Oc3ccc(Cl)cc32)cc1,-10%,.,-3%,.,.
CCN1C(=O)[C@H]2[C@@H](c3ccc(C)cc3)N3C(=O)N(c4cccc(Br)c4)C(=O)[C@@]3(CC(C)C)[C@H]2C1=O,i,15µM*,-19%,18%,?
CCCCOc1ccc(C2C3CN(C(=O)OCC)CC=C3C(C#N)=C(N)C2(C#N)C#N)cc1OC (stereo unspecified),.,.,.,4%,12µM*
COc1cc(NC(=O)c2nnn(CC(=O)Nc3ccccc3)c2N)cc(OC)c1,-16%,.,-27%,.,.
COc1cccc(CN(Cc2cccnc2)S(=O)(=O)c2ccc(-n3cnnn3)c(C)c2)c1OC,-3%,.,-14%,-7%,12µM*
COC(=O)CNC(=O)Cn1c(=O)n(Cc2ccc(F)cc2)c(=O)c2sccc21,.,12µM*,.,6%,44%
SMILES,VACV mCherry inh,Pf growth 96h,VACV Venus inh,AMA1-RON2 inh,Pf growth 48h
CCOC(=O)Cn1nnc2c(sc3nc4c(c(-c5ccc(Cl)cc5)c32)CCC4)c1=O,.,?,-4%,-3%,?
Cc1ccc(NC(=O)CCNC(=O)c2ccccc2Cl)cc1S(=O)(=O)N1CCCCCC1,.,?,.,-3%,?
COc1cc([N+](=O)[O-])cc(/C=N/NC(=O)CSc2nnc(-c3ccccc3)n2C)c1O,-25%,18%,3%,37%,7%
COC(=O)[C@@H]1CCCN1C(=O)c1c(OC)cc(=O)n2c1CCN(Cc1ccc3c(c1)OCCO3)CC2,-7%,.,-9%,.,.
CCC(C)(C)NC(=O)C(Sc1ccccc1)c1ccccc1 (stereo unspecified),-3%,10µM*,8%,-4%,?
CCC(=O)Nc1ccc2nc(C3CC3)n(Cc3ccccc3)c(=O)c2c1,i,-19%,0%,37%,65%
CCOCCN1CCN(c2c(CC)c(C)nc3cc(-c4cc(OC)cc(OC)c4)nn23)CC1,-18%,9%,?,0%,1.5µM*
CC(=O)CSc1ccc(-c2nc3ccccc3[nH]2)cn1,-15%,8.3µM*,-18%,-1%,75%
Cc1ccc(Cn2nnc3c(=O)n(Cc4cccc(C)c4)cnc32)cc1,-11%,-13%,-5%,-4%,?
O=C(Nc1nc2c(s1)CCCC2)c1ccc(S(=O)(=O)N2CCCc3ccccc32)cc1,i,10µM*,-26%,-13%,?
Cc1ccc(C(=O)N2CC=C(c3ccccc3)CC2)o1,i,-5%,-7%,-20%,13µM*
CN(C)S(=O)(=O)c1ccc(C(=O)Nc2nc(-c3cccs3)cs2)cc1,13%,?,-20%,-9%,.
CCOC(=O)c1ccc(NC(=O)Nc2c(C)nn(C)c2C)cc1,i,12µM*,-4%,-3%,0%
CCN(Cc1ccccc1)S(=O)(=O)c1ccc(F)c(C(=O)Nc2ccc(C(C)C)cc2)c1,-24%,.,-23%,.,.
O=S1(=O)CCO[C@H]2Cc3ccccc3[C@H]2N1Cc1ccccc1Br,-5%,17µM*,-13%,-1%,12%
CCOc1ccc(CCn2c3c(c(=O)[nH]c2=O)C(NC(=O)c2cccc(F)c2)(C(F)(F)F)C(=O)N3)cc1OCC (stereo unspecified),-5%,.,-9%,.,.
COc1ccc(CNC(=O)Cc2ccc(NC(=O)N3CCCCc4ccccc43)cc2)cc1,-19%,.,-20%,.,.
Cn1c(=O)[nH]c(=O)c2c1nc(N1CCCCC1)n2CC(O)COc1ccc([N+](=O)[O-])cc1 (stereo unspecified),.,9.3µM*,.,0%,-12%
O=C(CNC(c1ccccc1)c1ccccc1)Nc1ccccc1-c1ccccc1,-7%,13µM*,-19%,-11%[2.32 µM],12µM*
